According to the supplement of paper PMC10849652:
About 8,800 targets were measured; listed, in parts, are those with a hit and a random draw of the rest. About 0.5% of all pairs of compound and target were hits. Unmarked numbers belong to inactive results.

Assays:
Test in all cases: log2 fold change, soluble protein after heating vs DMSO (PISA); higher = thermal stabilisation; K562 lysate, 10 uM; active = over 0.2 and 3.5 SD of the protein, either way, in both replicates (recomputed)
lapatinib = compound: CS(=O)(=O)CCNCc1ccc(-c2ccc3ncnc(Nc4ccc(OCc5cccc(F)c5)c(Cl)c4)c3c2)o1 [lapatinib]
Method in brief: (§1)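 A 30 min treatment with 10 μM compound was applied to crude K562 extract at 1 mg/mL protein in PBS pH 7.4 with 1 mM MgCl2. Heating for 3 min spanned 48°C-58°C, after which aliquots were pooled, adjusted to 0.5% NP-40 at 4°C and spun at 21,000xg for 90 min. TMTpro 16plex LC-MS/MS of the supernatant, with channel sums equalised, gave values recorded as log-two fold change in thermal stability against solvent controls, from duplicates.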

pictilisib = compound: CS(=O)(=O)N1CCN(Cc2cc3nc(-c4cccc5[nH]ncc45)nc(N4CCOCC4)c3s2)CC1 [pictilisib]
Method in brief: as §1

crizotinib = compound: C[C@@H](Oc1cc(-c2cnn(C3CCNCC3)c2)cnc1N)c1c(Cl)ccc(F)c1Cl [crizotinib]
Method in brief: as §1

[1] = compound: C[C@H](C1=CC=C(C=C1)C(=O)NC2=C3C=CNC3=NC=C2)N
Method in brief: as §1

duvelisib = compound: C[C@H](Nc1ncnc2nc[nH]c12)c1cc2cccc(Cl)c2c(=O)n1-c1ccccc1 [duvelisib]
Method in brief: as §1

gandotinib = compound: Cc1cc(Nc2cc(CN3CCOCC3)c3nc(C)c(Cc4ccc(Cl)cc4F)n3n2)n[nH]1 [gandotinib]
Method in brief: as §1

tozasertib = compound: Cc1cc(Nc2cc(N3CCN(C)CC3)nc(Sc3ccc(NC(=O)C4CC4)cc3)n2)n[nH]1 [tozasertib]
Method in brief: as §1

doramapimod = compound: Cc1ccc(-n2nc(C(C)(C)C)cc2NC(=O)Nc2ccc(OCCN3CCOCC3)c3ccccc23)cc1 [doramapimod]
Method in brief: as §1

bafetinib = compound: Cc1ccc(NC(=O)c2ccc(CN3CC[C@H](N(C)C)C3)c(C(F)(F)F)c2)cc1Nc1nccc(-c2cncnc2)n1 [bafetinib]
Method in brief: as §1

[2] = compound: Cc1cccc(CC(=O)N2CCc3c2ccc(-c2cn(C)c4ncnc(N)c24)c3F)n1
Method in brief: as §1

Chain of UniProt Q5TBB1 (Q5TBB1 whole entry, looked up): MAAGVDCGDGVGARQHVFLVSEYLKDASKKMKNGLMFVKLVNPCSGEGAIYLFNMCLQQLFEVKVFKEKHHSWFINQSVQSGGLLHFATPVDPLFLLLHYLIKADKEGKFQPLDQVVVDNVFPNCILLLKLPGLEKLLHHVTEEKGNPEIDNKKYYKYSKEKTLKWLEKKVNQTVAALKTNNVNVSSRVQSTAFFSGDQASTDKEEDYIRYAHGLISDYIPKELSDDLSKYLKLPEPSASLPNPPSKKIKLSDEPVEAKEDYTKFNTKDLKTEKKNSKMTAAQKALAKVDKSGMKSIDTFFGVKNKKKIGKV
Chain of UniProt Q9NW64 (Q9NW64 whole entry, looked up): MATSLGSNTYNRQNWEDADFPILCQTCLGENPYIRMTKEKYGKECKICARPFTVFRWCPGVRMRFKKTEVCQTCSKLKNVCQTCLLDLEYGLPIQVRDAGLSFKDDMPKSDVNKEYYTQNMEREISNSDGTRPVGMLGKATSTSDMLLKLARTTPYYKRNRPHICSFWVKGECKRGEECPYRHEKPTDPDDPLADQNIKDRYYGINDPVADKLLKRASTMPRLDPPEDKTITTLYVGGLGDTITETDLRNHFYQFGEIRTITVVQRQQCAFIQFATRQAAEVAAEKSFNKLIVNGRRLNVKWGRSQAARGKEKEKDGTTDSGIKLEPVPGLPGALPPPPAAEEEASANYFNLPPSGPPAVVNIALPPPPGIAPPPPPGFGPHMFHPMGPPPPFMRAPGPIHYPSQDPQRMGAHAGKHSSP
Chain of UniProt P31949 (P31949 whole entry, looked up): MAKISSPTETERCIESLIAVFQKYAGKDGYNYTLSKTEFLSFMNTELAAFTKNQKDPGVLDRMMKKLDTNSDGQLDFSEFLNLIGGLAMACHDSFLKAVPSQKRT
Chain of UniProt Q8NC44 (Q8NC44 whole entry, looked up): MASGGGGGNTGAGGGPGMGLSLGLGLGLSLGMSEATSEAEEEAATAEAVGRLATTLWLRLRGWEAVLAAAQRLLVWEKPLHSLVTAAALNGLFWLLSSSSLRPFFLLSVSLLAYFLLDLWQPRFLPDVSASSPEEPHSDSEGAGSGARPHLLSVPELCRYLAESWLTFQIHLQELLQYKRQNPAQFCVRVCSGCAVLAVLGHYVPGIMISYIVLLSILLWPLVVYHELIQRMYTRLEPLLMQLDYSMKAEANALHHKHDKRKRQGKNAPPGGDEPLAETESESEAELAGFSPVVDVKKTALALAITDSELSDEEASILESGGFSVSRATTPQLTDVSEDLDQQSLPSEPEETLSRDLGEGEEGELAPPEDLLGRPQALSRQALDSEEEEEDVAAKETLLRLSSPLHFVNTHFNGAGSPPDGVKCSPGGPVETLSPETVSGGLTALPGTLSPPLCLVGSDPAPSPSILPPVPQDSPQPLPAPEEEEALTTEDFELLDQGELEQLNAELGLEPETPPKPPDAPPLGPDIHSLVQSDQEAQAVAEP
Chain of UniProt P40938 (P40938 whole entry, looked up): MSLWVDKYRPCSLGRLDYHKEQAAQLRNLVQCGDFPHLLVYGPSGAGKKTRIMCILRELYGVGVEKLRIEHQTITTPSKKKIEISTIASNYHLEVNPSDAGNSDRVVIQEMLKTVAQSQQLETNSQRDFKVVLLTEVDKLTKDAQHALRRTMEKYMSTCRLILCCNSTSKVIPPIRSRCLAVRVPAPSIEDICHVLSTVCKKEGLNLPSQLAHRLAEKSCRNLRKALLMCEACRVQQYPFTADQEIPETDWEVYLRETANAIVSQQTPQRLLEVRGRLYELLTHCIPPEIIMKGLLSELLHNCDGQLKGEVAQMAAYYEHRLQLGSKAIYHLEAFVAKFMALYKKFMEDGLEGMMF
Chain of UniProt P61586 (P61586 whole entry, looked up): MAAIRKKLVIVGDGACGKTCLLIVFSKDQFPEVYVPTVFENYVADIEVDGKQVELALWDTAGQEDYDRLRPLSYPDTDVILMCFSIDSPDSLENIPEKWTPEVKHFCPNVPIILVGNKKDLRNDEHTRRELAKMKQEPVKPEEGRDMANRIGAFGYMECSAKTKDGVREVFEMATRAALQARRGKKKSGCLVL
Chain of UniProt O60518 (O60518 whole entry, looked up): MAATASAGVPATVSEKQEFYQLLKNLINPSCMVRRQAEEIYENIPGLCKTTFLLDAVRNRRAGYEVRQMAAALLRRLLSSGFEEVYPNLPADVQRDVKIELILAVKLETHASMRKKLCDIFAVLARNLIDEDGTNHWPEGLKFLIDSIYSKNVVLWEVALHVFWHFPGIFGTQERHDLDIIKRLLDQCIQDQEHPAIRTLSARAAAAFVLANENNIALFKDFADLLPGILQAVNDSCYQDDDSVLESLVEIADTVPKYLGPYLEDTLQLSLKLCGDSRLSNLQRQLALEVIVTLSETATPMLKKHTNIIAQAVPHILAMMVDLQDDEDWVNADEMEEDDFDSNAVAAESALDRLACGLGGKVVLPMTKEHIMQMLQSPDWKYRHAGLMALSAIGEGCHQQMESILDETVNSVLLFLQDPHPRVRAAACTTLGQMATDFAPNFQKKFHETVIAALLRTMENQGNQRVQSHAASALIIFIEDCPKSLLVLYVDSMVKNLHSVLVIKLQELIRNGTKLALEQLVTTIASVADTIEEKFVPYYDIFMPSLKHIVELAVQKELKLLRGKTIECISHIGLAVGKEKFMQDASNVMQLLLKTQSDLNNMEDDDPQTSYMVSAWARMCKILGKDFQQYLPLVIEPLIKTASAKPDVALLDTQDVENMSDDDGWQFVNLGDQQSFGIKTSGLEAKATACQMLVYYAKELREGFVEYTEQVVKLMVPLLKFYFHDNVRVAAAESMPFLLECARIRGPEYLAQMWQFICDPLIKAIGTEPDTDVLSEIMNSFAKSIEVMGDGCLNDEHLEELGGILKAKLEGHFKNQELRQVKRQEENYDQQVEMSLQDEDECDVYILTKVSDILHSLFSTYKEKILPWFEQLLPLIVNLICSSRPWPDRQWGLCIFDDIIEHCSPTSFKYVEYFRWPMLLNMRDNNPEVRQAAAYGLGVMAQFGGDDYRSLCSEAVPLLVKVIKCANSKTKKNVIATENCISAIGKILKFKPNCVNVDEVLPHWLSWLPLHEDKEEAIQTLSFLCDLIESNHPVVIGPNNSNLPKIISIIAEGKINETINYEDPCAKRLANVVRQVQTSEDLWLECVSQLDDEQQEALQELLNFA
Chain of UniProt Q8NC42 (Q8NC42 whole entry, looked up): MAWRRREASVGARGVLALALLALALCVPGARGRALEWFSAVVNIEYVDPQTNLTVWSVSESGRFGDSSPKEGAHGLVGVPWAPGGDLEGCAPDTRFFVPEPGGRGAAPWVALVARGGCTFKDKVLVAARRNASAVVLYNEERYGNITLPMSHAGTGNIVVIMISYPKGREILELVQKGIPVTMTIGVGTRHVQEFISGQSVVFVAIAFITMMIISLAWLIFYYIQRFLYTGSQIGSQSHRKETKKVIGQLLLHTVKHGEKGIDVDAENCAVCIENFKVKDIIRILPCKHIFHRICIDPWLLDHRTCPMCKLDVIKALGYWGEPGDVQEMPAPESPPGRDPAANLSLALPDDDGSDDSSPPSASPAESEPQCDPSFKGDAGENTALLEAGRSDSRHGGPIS
Chain of UniProt Q9Y3Z3 (Q9Y3Z3 whole entry, looked up): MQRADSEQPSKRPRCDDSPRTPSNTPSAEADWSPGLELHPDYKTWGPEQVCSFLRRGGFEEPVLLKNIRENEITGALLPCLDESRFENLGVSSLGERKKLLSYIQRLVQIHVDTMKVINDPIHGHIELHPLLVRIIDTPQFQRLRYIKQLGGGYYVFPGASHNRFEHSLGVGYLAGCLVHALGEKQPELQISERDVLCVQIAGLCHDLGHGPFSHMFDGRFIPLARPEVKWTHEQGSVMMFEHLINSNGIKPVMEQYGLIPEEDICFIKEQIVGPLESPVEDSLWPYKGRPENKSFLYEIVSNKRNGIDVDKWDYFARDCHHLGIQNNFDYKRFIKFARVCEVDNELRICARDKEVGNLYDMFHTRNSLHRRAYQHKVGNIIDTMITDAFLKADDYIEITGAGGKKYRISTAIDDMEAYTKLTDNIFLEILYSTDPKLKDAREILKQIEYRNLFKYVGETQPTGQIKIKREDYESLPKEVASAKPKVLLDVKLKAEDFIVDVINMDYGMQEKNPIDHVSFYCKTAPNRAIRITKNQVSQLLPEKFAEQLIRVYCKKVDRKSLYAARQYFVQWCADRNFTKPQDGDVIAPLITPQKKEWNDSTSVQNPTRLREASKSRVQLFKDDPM
Chain of UniProt Q96HR9 (Q96HR9 whole entry, looked up): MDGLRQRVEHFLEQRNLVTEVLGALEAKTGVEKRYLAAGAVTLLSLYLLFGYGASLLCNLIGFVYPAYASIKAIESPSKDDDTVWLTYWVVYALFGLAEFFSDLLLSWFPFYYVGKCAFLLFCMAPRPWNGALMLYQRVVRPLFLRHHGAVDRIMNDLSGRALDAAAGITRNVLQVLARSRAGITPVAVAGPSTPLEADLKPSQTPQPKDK
Chain of UniProt P61224 (P61224 whole entry, looked up): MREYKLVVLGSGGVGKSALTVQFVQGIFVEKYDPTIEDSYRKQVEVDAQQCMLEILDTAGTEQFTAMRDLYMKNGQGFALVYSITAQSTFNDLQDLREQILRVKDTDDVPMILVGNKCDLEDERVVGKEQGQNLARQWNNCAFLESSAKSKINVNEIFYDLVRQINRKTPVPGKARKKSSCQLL
Chain of UniProt P35249 (P35249 whole entry, looked up): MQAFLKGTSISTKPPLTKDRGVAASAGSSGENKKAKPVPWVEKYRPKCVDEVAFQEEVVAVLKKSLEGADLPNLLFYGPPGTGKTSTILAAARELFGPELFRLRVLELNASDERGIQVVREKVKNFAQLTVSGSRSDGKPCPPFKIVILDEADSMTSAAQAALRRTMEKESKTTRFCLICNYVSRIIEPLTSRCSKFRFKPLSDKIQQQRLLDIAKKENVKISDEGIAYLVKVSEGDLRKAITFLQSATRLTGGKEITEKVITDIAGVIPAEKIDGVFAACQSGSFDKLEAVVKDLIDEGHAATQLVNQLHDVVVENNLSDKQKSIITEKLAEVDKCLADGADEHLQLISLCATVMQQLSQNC

Row | Target | log2 fold change (lapatinib) | log2 fold change (pictilisib) | log2 fold change (crizotinib) | log2 fold change [1] | log2 fold change (duvelisib) | log2 fold change (gandotinib) | log2 fold change (tozasertib) | log2 fold change (doramapimod) | log2 fold change (bafetinib) | log2 fold change [2]
1 | S100A11 (UniProt P31949) | 0.105 | 0.006 | 0.02 | 0.097 | 0.052 | -0.042 | -0.043 | 0.003 | -0.039 | -0.032
2 | RBM22 (UniProt Q9NW64) | -0.01 | -0.011 | 0.038 | 0.034 | 0.008 | -0.019 | 0.026 | 0.072 | 0.001 | -0.016
3 | SEH1L isoform 1 (UniProt Q96EE3) | -0.03 | -0.009 | 0.01 | -0.027 | -0.049 | 0.029 | 0.011 | 0.007 | -0.085 | 0.052
4 | RAD50 isoform 2 (UniProt Q92878) | -0.012 | -0.001 | -0.025 | 0.007 | -0.019 | -0.07 | 0.011 | -0.003 | -0.004 | 0.006
5 | RPLP0P6 (UniProt Q8NHW5) | 0.003 | 0.033 | -0.013 | 0.014 | 0.016 | -0.013 | -0.005 | 0.001 | 0.274 (active) | 0.034
6 | RPL27 (UniProt P61353) | -0.04 | 0.008 | 0.013 | 0.411 (active) | 0.012 | -0.098 | 0.01 | -0.034 | -0.033 | -0.118
7 | RAP1B (UniProt P61224) | 0.009 | -0.006 | 0.008 | 0.215 (active) | -0.045 | -0.036 | 0 | 0.017 | 0.17 | -0.021
8 | RAI14 isoform 2 (UniProt Q9P0K7) | -0.026 | -0.007 | -0.014 | 0 | -0.025 | -0.051 | 0.009 | 0 | -0.029 | 0.002
9 | RALGAPB (UniProt Q86X10) | 0.021 | -0.062 | -0.088 | -0.09 | 0.103 | -0.06 | 0.062 | 0.046 | -0.043 | 0.103
10 | RHOA (UniProt P61586) | 0.009 | 0.314 | 0.035 | 0.345 (active) | -0.023 | -0.058 | -0.092 | -0.036 | 0.08 | -0.138
11 | RCC1 isoform 2 (UniProt P18754) | -0.018 | 0.009 | -0.063 | -0.019 | 0.017 | -0.066 | 0.011 | -0.017 | -0.01 | 0.034
12 | RANBP6 (UniProt O60518) | -0.007 | -0.005 | -0.125 | -0.067 | 0.019 | -0.01 | 0.012 | 0.039 | 0.016 | 0.148
13 | RFC2 (UniProt P35250) | -0.004 | 0.015 | -0.046 | -0.025 | 0.025 | -0.007 | 0.005 | 0.042 | -0.074 | 0.041
14 | REEP6 (UniProt Q96HR9) | 0.066 | 0.047 | -0.04 | -0.269 | -0.006 | 0.056 | 0.097 | 0.052 | -0.031 | 0.078
15 | RBM8A (UniProt Q9Y5S9) | 0.01 | 0.017 | 0.135 | 0.277 (active) | -0.014 | -0.209 | 0.06 | -0.038 | -0.017 | -0.2
16 | RFC3 (UniProt P40938) | -0.045 | -0.009 | -0.043 | -0.072 | 0.037 | -0.039 | 0.027 | 0.016 | -0.051 | 0.1
17 | SDHC (UniProt Q99643) | 0.002 | 0.071 | 0.032 | -0.244 | 0.004 | 0.179 | -0.067 | 0.016 | -0.004 | 0.133
18 | RNF149 (UniProt Q8NC42) | 0.073 | -0.025 | -0.006 | -0.039 | -0.025 | -0.026 | – | -0.099 | -0.105 | -0.013
19 | RBBP7 isoform 2 (UniProt Q16576) | 0.002 | 0.027 | 0.008 | -0.213 | 0.025 | 0.019 | 0.017 | 0.035 | 0.018 | -0.011
20 | RNASEL (UniProt Q05823) | -0.034 | -0.076 | -0.04 | -0.011 | 0.007 | -0.068 | -0.014 | -0.007 | -0.018 | -0.013
21 | RNASEH2B (UniProt Q5TBB1) | 0.001 | 0.039 | -0.049 | 0.126 | 0.03 | -0.126 | 0.055 | 0.041 | 0.027 | -0.064
22 | RNF168 (UniProt Q8IYW5) | -0.034 | 0.063 | 0.027 | -0.015 | 0.037 | 0.002 | -0.088 | -0.008 | -0.212 | -0.036
23 | RETREG2 (UniProt Q8NC44) | -0.051 | -0.037 | -0.074 | -0.052 | – | -0.052 | 0.025 | -0.005 | -0.141 | 0.122
24 | SAMHD1 (UniProt Q9Y3Z3) | 0.02 | -0.071 | -0.033 | -0.038 | 0.013 | -0.029 | 0.032 | -0.005 | -0.071 | 0.028
25 | RAP1GAP isoform 4 (UniProt P47736) | -0.019 | -0.018 | -0.044 | 0.044 | -0.032 | -0.044 | -0.009 | -0.001 | -0.069 | 0.007
26 | RRAGA (UniProt Q7L523) | 0 | -0.06 | -0.084 | 0.075 | 0.063 | -0.035 | -0.033 | -0.058 | -0.018 | -0.02
27 | RCAN1 (UniProt P53805) | -0.017 | -0.048 | -0.127 | -0.088 | -0.012 | 0.041 | 0.017 | -0.039 | 0.123 | -0.03
28 | RFC4 (UniProt P35249) | -0.01 | -0.004 | -0.027 | -0.065 | 0.01 | -0.028 | -0.027 | 0.035 | -0.018 | 0.041
29 | RPS9 (UniProt P46781) | -0.012 | 0.009 | 0.061 | 0.244 (active) | 0.006 | -0.087 | 0.016 | -0.023 | 0.034 | -0.07
30 | RPL31 (UniProt P62899) | -0.01 | 0.009 | 0.016 | -0.006 | 0.004 | 0.005 | -0.006 | -0.041 | -0.023 | 0.029
